# Assays:
# Test in all cases: DAPPL (digital affinity profiling via proximity ligation, sequencing); 10 mM Tris-HCl pH 7.5, 50 mM NaCl, 1 mM DTT, 4% glycerol, room temperature, 30 min; GST-TFs on glutathione beads, 16-mer random dsDNA library, 0.1% formaldehyde crosslink after washing; high values mean tight binding
# Conditions in all cases: protein: recombinant; tags: N-terminal GST; dsDNA, one strand shown
# FLI1 = target: T1, FLI1 (Homo sapiens, UniProt Q01543 1-452)
# T1 sequence: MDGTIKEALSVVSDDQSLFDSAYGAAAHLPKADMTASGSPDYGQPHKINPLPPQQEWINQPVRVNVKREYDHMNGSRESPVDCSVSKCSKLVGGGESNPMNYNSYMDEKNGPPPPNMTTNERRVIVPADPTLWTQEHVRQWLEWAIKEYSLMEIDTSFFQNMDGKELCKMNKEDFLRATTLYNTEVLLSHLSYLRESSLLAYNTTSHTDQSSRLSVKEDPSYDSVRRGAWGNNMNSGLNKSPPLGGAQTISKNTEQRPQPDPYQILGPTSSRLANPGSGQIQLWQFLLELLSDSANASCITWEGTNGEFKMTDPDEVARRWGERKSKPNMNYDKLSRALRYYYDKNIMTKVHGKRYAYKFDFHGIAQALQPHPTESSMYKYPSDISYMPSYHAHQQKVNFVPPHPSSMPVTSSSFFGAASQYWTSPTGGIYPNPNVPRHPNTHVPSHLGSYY
# Summary of the method: (§1)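 Human transcription factors were made in yeast as GST fusions, captured on glutathione beads and barcoded with DNA. With a tag-only sample included, the pool was incubated with 200 nmole of a random double-stranded 16-mer DNA library in Tris/NaCl/DTT/glycerol buffer at room temperature for 30 min, then crosslinked with 0.1% formaldehyde after washing, ligated by proximity, amplified and sequenced. For binding signal, each hexamer's read frequency for a factor is divided by its frequency for the tag-only sample.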
# ELK1 = target: T2, ELK1 (Homo sapiens, UniProt P19419 1-428)
# T2 sequence: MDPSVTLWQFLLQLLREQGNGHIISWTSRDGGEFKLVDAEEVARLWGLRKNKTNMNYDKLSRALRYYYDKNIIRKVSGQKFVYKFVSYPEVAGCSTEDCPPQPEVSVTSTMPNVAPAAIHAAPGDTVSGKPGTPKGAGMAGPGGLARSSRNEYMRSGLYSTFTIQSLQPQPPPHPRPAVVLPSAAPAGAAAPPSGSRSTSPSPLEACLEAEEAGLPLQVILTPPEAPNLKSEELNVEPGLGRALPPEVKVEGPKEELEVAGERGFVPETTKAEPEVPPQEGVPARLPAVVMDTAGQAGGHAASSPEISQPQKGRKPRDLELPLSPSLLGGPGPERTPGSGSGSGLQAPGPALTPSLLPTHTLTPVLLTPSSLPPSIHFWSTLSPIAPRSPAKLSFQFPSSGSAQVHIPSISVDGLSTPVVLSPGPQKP
# Summary of the method: as §1
# GABPA = target: T3, GABPA (Homo sapiens, UniProt Q06546 1-454)
# T3 sequence: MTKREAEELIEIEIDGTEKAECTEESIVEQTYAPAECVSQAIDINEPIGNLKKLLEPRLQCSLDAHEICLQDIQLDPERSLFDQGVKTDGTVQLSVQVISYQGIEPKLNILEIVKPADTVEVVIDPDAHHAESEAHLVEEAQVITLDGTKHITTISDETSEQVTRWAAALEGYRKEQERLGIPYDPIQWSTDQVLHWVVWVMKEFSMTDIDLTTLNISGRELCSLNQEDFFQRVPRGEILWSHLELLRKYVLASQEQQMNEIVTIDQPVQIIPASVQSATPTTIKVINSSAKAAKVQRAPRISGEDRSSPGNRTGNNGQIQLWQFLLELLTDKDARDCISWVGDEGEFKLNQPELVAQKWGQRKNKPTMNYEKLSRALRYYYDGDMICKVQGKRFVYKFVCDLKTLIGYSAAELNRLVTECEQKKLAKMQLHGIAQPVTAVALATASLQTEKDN
# Summary of the method: as §1
# ERG = target: T4, ERG (Homo sapiens, UniProt P11308 1-479)
# T4 sequence: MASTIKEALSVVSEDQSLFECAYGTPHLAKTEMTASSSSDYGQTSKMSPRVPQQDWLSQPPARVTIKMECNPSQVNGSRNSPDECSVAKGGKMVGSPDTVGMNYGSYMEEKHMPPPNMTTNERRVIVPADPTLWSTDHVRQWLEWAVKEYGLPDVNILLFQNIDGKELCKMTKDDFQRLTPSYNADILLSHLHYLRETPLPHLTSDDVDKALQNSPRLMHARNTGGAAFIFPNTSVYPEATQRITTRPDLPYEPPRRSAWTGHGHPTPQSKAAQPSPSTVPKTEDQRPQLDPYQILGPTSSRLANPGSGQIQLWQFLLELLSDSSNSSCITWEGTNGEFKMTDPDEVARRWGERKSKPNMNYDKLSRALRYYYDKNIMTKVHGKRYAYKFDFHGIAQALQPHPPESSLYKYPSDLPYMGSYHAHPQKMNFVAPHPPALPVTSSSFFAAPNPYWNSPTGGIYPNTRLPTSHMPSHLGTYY
# Summary of the method: as §1
# ELF1 = ELF1 (Homo sapiens, UniProt P32519 1-619)
# Summary of the method: as §1
# EHF = target: T5, EHF (Homo sapiens, UniProt Q9NZC4 1-300)
# T5 sequence: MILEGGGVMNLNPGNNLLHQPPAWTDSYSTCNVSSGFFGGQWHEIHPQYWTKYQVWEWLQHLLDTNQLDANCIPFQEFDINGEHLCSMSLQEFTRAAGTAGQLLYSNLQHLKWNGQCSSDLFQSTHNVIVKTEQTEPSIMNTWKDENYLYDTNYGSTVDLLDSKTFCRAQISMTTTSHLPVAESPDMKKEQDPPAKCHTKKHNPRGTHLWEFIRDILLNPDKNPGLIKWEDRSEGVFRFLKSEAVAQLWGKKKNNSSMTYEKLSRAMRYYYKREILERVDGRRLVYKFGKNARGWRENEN
# Summary of the method: as §1
# SPI1 = SPI1 (Homo sapiens, UniProt P17947 1-270)
# Summary of the method: as §1
# SPIB = SPIB (Homo sapiens, UniProt Q01892 1-262)
# Summary of the method: as §1
# ELK3 = target: T6, ELK3 (Homo sapiens, UniProt P41970 1-407)
# T6 sequence: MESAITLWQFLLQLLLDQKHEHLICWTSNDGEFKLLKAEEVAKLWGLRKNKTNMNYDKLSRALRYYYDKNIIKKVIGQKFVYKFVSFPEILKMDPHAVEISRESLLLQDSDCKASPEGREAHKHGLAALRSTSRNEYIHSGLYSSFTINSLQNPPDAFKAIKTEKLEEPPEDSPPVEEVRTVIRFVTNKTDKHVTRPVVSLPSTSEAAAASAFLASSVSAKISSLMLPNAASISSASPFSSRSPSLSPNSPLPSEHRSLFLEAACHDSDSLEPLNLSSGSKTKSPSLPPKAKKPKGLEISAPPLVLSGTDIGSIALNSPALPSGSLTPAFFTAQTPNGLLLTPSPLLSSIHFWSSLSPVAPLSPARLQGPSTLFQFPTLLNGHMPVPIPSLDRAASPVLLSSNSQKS
# Summary of the method: as §1
# FEV = target: T7, FEV (Homo sapiens, UniProt Q99581 1-238)
# T7 sequence: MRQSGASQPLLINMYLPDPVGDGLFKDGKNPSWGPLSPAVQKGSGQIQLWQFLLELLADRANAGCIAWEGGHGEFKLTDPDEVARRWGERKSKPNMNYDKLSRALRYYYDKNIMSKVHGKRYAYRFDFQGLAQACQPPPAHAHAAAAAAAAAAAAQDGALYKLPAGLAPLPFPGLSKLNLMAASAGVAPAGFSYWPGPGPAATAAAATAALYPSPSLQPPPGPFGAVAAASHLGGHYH
# Summary of the method: as §1
# ETV5 = ETV5 (Homo sapiens, UniProt P41161 1-510)
# Summary of the method: as §1
# SPIC = target: T8, SPIC (Homo sapiens, UniProt Q8N5J4 1-248)
# T8 sequence: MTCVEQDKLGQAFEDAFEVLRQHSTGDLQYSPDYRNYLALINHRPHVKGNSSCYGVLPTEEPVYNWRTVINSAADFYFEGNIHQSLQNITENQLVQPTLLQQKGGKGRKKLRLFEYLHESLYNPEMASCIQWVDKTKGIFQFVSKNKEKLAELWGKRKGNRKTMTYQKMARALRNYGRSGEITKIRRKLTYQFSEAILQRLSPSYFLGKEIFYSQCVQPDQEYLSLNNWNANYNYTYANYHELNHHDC
# Summary of the method: as §1
# ELF4 = ELF4 (Homo sapiens, UniProt Q99607 1-663)
# Summary of the method: as §1
# ELK4 = target: T9, ELK4 (Homo sapiens, UniProt P28324-2 1-405)
# T9 sequence: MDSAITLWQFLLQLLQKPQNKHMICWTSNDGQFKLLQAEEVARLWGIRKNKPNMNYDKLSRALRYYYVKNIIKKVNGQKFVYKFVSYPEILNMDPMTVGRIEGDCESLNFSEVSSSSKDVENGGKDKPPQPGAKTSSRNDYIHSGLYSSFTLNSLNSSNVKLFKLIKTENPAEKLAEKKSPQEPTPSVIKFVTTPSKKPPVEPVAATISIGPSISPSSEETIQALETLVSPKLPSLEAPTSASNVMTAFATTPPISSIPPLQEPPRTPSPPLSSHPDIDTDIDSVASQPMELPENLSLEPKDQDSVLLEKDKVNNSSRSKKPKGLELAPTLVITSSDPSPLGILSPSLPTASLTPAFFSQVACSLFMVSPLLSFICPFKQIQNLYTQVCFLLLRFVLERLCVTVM
# Summary of the method: as §1
# ETV2 = target: T10, ETV2 (Homo sapiens, UniProt O00321 1-342)
# T10 sequence: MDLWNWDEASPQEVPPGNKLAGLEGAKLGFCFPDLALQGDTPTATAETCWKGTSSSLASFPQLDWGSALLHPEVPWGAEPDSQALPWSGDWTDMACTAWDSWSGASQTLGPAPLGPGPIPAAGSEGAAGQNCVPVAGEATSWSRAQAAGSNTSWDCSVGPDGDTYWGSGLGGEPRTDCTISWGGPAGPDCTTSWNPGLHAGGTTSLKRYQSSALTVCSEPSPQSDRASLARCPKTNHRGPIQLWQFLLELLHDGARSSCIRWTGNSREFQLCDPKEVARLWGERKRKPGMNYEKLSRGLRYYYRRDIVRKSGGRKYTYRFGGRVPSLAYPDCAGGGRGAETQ
# Summary of the method: as §1
# ELF3 = target: T11, ELF3 (Homo sapiens, UniProt P78545 1-371)
# T11 sequence: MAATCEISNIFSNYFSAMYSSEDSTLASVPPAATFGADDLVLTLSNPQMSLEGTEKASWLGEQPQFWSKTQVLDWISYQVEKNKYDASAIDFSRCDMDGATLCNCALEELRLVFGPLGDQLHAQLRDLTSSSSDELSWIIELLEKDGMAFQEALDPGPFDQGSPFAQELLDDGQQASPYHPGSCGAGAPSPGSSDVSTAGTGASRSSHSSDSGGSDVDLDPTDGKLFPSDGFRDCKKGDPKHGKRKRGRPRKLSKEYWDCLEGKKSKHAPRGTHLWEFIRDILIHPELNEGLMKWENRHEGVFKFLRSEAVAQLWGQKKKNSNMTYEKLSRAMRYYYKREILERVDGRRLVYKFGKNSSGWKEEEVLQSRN
# Summary of the method: as §1
# CRX = CRX (Homo sapiens, UniProt O43186 1-299)
# Summary of the method: as §1
# ETV1 = ETV1 (Homo sapiens, UniProt P50549 1-477)
# Summary of the method: as §1
# Sequence of CRX (O43186 whole entry): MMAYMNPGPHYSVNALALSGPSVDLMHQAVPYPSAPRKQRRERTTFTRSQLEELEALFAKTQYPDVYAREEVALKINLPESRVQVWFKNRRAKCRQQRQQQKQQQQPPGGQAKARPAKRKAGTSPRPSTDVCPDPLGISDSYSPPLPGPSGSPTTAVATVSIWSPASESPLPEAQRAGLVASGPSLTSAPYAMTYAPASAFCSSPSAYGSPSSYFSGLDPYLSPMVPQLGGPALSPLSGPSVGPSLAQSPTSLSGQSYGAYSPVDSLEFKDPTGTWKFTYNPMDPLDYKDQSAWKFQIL
# Sequence of ELF1 (P32519 whole entry): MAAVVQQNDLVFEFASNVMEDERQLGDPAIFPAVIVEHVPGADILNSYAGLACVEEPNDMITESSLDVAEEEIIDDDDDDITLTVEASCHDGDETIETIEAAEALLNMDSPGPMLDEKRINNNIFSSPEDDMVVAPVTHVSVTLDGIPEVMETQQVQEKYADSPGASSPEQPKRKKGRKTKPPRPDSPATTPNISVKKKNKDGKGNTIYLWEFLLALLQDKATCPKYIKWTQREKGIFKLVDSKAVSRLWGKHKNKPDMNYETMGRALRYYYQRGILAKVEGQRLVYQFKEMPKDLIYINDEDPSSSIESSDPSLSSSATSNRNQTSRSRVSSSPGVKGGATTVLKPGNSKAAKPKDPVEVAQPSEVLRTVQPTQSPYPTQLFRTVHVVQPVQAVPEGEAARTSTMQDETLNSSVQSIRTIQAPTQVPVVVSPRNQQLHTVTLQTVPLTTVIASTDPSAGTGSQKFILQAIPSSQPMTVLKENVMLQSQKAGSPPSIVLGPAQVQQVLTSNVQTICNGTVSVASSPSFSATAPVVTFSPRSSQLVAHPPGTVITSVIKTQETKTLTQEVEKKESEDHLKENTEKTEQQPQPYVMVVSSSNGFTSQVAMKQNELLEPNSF
# Sequence of ETV1 (P50549 whole entry): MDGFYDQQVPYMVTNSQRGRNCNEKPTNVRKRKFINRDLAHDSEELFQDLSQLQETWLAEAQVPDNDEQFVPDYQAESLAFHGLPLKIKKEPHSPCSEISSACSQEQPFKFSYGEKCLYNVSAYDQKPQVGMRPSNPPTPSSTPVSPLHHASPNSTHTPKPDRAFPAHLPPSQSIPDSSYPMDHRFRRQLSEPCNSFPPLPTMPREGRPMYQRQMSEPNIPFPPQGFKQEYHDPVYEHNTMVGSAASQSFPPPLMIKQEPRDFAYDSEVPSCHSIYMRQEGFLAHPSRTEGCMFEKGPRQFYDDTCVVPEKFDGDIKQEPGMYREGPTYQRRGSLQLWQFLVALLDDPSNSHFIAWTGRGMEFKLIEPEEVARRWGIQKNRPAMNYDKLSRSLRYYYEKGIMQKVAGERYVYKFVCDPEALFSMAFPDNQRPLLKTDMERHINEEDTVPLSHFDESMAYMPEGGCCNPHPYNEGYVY
# Sequence of SPIB (Q01892 whole entry): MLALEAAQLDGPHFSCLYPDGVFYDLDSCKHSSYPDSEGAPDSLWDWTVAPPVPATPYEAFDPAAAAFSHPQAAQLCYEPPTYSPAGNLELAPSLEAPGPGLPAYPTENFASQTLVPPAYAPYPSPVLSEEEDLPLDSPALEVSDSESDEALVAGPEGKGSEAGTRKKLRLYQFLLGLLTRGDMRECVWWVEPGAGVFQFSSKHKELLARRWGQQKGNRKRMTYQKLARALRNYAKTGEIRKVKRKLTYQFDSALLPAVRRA
# Sequence of ELF4 (Q99607 whole entry): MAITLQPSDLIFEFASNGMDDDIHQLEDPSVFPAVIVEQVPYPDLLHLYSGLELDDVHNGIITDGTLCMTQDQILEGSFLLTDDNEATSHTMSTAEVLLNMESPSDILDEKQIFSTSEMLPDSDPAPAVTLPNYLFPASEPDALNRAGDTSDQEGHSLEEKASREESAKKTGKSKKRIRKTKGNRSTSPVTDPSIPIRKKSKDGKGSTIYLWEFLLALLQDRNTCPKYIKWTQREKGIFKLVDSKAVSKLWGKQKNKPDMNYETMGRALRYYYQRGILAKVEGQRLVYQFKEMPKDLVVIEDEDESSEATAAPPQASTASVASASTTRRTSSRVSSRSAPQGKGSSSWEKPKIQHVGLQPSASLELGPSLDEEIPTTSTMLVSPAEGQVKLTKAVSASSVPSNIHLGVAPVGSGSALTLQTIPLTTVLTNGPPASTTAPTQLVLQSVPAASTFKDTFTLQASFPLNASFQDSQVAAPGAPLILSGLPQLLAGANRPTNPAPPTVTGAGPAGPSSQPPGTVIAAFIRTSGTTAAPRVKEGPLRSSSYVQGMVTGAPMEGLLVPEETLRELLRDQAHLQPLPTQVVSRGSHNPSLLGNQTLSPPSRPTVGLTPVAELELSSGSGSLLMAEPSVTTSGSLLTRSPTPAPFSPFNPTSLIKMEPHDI
# Sequence of ETV5 (P41161 whole entry): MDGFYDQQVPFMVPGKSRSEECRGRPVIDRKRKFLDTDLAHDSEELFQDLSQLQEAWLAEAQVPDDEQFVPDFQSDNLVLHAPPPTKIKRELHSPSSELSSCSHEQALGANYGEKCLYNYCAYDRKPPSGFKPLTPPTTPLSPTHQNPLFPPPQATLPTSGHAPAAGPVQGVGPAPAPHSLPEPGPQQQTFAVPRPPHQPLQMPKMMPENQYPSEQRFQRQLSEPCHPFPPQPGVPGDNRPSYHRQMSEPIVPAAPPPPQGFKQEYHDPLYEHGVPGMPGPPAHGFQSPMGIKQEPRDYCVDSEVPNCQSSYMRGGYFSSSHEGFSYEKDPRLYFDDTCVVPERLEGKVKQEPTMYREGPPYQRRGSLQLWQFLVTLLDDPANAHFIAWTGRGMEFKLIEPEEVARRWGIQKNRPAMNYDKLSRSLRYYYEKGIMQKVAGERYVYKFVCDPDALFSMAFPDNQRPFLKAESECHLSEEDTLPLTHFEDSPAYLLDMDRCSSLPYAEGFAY
Sequence,binding signal (FLI1),binding signal (ELK1),binding signal (GABPA),binding signal (ERG),binding signal (ELF1),binding signal (EHF),binding signal (SPI1),binding signal (SPIB),binding signal (ELK3),binding signal (FEV),binding signal (ETV5),binding signal (SPIC),binding signal (ELF4),binding signal (ELK4),binding signal (ETV2),binding signal (ELF3),binding signal (CRX),binding signal (ETV1)
TGCATA,"1.08 fold enrichment (6-mer frequency, TF over GST control)","1.11 fold enrichment (6-mer frequency, TF over GST control)","1.13 fold enrichment (6-mer frequency, TF over GST control)","1.11 fold enrichment (6-mer frequency, TF over GST control)","1.06 fold enrichment (6-mer frequency, TF over GST control)","1.16 fold enrichment (6-mer frequency, TF over GST control)","1.15 fold enrichment (6-mer frequency, TF over GST control)","1.11 fold enrichment (6-mer frequency, TF over GST control)","1.15 fold enrichment (6-mer frequency, TF over GST control)","1.13 fold enrichment (6-mer frequency, TF over GST control)","1.14 fold enrichment (6-mer frequency, TF over GST control)","1.17 fold enrichment (6-mer frequency, TF over GST control)","1.2 fold enrichment (6-mer frequency, TF over GST control)","1.13 fold enrichment (6-mer frequency, TF over GST control)","1.02 fold enrichment (6-mer frequency, TF over GST control)","1.03 fold enrichment (6-mer frequency, TF over GST control)","1.01 fold enrichment (6-mer frequency, TF over GST control)","1.07 fold enrichment (6-mer frequency, TF over GST control)"
TCAATG,"1.08 fold enrichment (6-mer frequency, TF over GST control)","1.13 fold enrichment (6-mer frequency, TF over GST control)","1.11 fold enrichment (6-mer frequency, TF over GST control)","1.1 fold enrichment (6-mer frequency, TF over GST control)","1.04 fold enrichment (6-mer frequency, TF over GST control)","1.04 fold enrichment (6-mer frequency, TF over GST control)","1.07 fold enrichment (6-mer frequency, TF over GST control)","1.11 fold enrichment (6-mer frequency, TF over GST control)","1.07 fold enrichment (6-mer frequency, TF over GST control)","1.03 fold enrichment (6-mer frequency, TF over GST control)","1.02 fold enrichment (6-mer frequency, TF over GST control)","1.09 fold enrichment (6-mer frequency, TF over GST control)","1.06 fold enrichment (6-mer frequency, TF over GST control)","1.04 fold enrichment (6-mer frequency, TF over GST control)","1.05 fold enrichment (6-mer frequency, TF over GST control)","1.03 fold enrichment (6-mer frequency, TF over GST control)","1.02 fold enrichment (6-mer frequency, TF over GST control)","1.15 fold enrichment (6-mer frequency, TF over GST control)"

# From paper PMC7862700, “An all-to-all approach to the identification of sequence-specific readers for epigenetic DNA modifications on cytosine”
